From the supplement of paper PMC6607015
Where a name gives a salt, the structure may show the parent alone.

Experiments:
Conditions in all cases: compound concentration in added solution (µM; 5 µl added to 20 µl cells): 10; 18 h
A431 [1] = assay: LBPA endosome anti-LBPA integrated intensity (sum per cell), Z-score; higher = more LBPA staining
Procedure, shortened: (§1)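 The data are Z-scores, normalised in AcuityXpress, of integrated LBPA or filipin intensity in each cell, either whole-cell or restricted to LBPA endosomes. HeLa MZ or A431 cells, 3,500 per well in 20 µl, were seeded onto 5 µl of 10 µM compound solution in duplicate 384-well plates and incubated 18 h. Fixed cells were stained and imaged, with intensities extracted by MetaXpress segmentation.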

HeLa MZ [2] = assay: as above
Procedure, shortened: as §1

A431 [3] = assay: whole-cell filipin (free cholesterol) integrated intensity, Z-score; higher = more cholesterol staining
Procedure, shortened: as §1

HeLa MZ [4] = assay: as above
Procedure, shortened: as §1

A431 [5] = assay: filipin (cholesterol) integrated intensity within LBPA endosomes, Z-score; higher = more cholesterol in LBPA endosomes
Procedure, shortened: as §1

HeLa MZ [6] = assay: as above
Procedure, shortened: as §1

CCC(=O)O[C@@](Cc1ccccc1)(c1ccccc1)[C@@H](C)CN(C)C [Levopropoxyphene napsylate]
LBPA endosome anti-LBPA integrated intensity (z-score) (A431 [1]): -0.308 | LBPA endosome anti-LBPA integrated intensity (z-score) (HeLa MZ [2]): -0.465 | whole-cell filipin (z-score) (A431 [3]): 0.489 | whole-cell filipin (z-score) (HeLa MZ [4]): 0.709 | filipin (z-score) (A431 [5]): 0.194 | filipin (z-score) (HeLa MZ [6]): -0.129

COc1ccc(Cc2nccc3cc(OC)c(OC)cc23)cc1OC [Papaverine hydrochloride]
LBPA endosome anti-LBPA integrated intensity (z-score) (A431 [1]): -0.662 | LBPA endosome anti-LBPA integrated intensity (z-score) (HeLa MZ [2]): 0.0558 | whole-cell filipin (z-score) (A431 [3]): -0.685 | whole-cell filipin (z-score) (HeLa MZ [4]): -0.814 | filipin (z-score) (A431 [5]): -0.607 | filipin (z-score) (HeLa MZ [6]): -0.356

C[C@]12N[C@H](Cc3ccccc31)c1ccccc12 [Dizocilpine maleate]
LBPA endosome anti-LBPA integrated intensity (z-score) (A431 [1]): -0.337 | LBPA endosome anti-LBPA integrated intensity (z-score) (HeLa MZ [2]): 0.113 | whole-cell filipin (z-score) (A431 [3]): -0.302 | whole-cell filipin (z-score) (HeLa MZ [4]): -0.304 | filipin (z-score) (A431 [5]): -0.361 | filipin (z-score) (HeLa MZ [6]): -0.275

CC(=O)OC1CN2CCC1CC2 (stereo not drawn) [Aceclidine Hydrochloride]
LBPA endosome anti-LBPA integrated intensity (z-score) (A431 [1]): -0.622 | LBPA endosome anti-LBPA integrated intensity (z-score) (HeLa MZ [2]): -1.07 | whole-cell filipin (z-score) (A431 [3]): -0.642 | whole-cell filipin (z-score) (HeLa MZ [4]): 0.0664 | filipin (z-score) (A431 [5]): -0.61 | filipin (z-score) (HeLa MZ [6]): -0.54

O=P1(NCCCl)OCCCN1CCCl (stereo not drawn) [Ifosfamide]
LBPA endosome anti-LBPA integrated intensity (z-score) (A431 [1]): -0.43 | LBPA endosome anti-LBPA integrated intensity (z-score) (HeLa MZ [2]): -0.294 | whole-cell filipin (z-score) (A431 [3]): 0.0112 | whole-cell filipin (z-score) (HeLa MZ [4]): -0.489 | filipin (z-score) (A431 [5]): -0.396 | filipin (z-score) (HeLa MZ [6]): -0.611

NCC(CC(=O)O)c1ccc(Cl)cc1 (racemic) [Baclofen (R,S)]
LBPA endosome anti-LBPA integrated intensity (z-score) (A431 [1]): -0.529 | LBPA endosome anti-LBPA integrated intensity (z-score) (HeLa MZ [2]): -1.07 | whole-cell filipin (z-score) (A431 [3]): -1.03 | whole-cell filipin (z-score) (HeLa MZ [4]): -0.783 | filipin (z-score) (A431 [5]): -0.513 | filipin (z-score) (HeLa MZ [6]): -0.613

CCC1=C[C@H]2CN3CCc4c([nH]c5ccccc45)[C@](C(=O)OC)(C2)[C@H]13 [Catharanthine]
LBPA endosome anti-LBPA integrated intensity (z-score) (A431 [1]): 0.776 | LBPA endosome anti-LBPA integrated intensity (z-score) (HeLa MZ [2]): 1.57 | whole-cell filipin (z-score) (A431 [3]): 1.16 | whole-cell filipin (z-score) (HeLa MZ [4]): 0.581 | filipin (z-score) (A431 [5]): 0.958 | filipin (z-score) (HeLa MZ [6]): 0.861

NCCC(O)C(=O)NC1CC(N)C(OC2OC(CN)C(O)[C@H](O)[C@@H]2N)[C@H](OC2O[C@H](CO)[C@@H](O)[C@@H]2O)[C@@H]1O (stereo partly drawn) [Butirosin disulfate salt]
LBPA endosome anti-LBPA integrated intensity (z-score) (A431 [1]): -0.571 | LBPA endosome anti-LBPA integrated intensity (z-score) (HeLa MZ [2]): -0.99 | whole-cell filipin (z-score) (A431 [3]): -0.257 | whole-cell filipin (z-score) (HeLa MZ [4]): 0.609 | filipin (z-score) (A431 [5]): -0.399 | filipin (z-score) (HeLa MZ [6]): -0.239

O[C@@H]1CCCC[C@H]1N1CCC(c2ccccc2)CC1 [L(-)-vesamicol hydrochloride]
LBPA endosome anti-LBPA integrated intensity (z-score) (A431 [1]): -0.173 | LBPA endosome anti-LBPA integrated intensity (z-score) (HeLa MZ [2]): 1.21 | whole-cell filipin (z-score) (A431 [3]): 0.21 | whole-cell filipin (z-score) (HeLa MZ [4]): 0.285 | filipin (z-score) (A431 [5]): -0.268 | filipin (z-score) (HeLa MZ [6]): -0.0101

CCN[C@@H](C)Cc1cccc(C(F)(F)F)c1 [Dexfenfluramine hydrochloride]
LBPA endosome anti-LBPA integrated intensity (z-score) (A431 [1]): -0.18 | LBPA endosome anti-LBPA integrated intensity (z-score) (HeLa MZ [2]): -0.965 | whole-cell filipin (z-score) (A431 [3]): -0.95 | whole-cell filipin (z-score) (HeLa MZ [4]): -0.721 | filipin (z-score) (A431 [5]): -0.444 | filipin (z-score) (HeLa MZ [6]): -0.703

S=C(NC1CCCCC1)N1CCC(c2cnc[nH]2)CC1 [Thioperamide maleate]
LBPA endosome anti-LBPA integrated intensity (z-score) (A431 [1]): 2.17 | LBPA endosome anti-LBPA integrated intensity (z-score) (HeLa MZ [2]): 2.24 | whole-cell filipin (z-score) (A431 [3]): -0.0418 | whole-cell filipin (z-score) (HeLa MZ [4]): 0.0454 | filipin (z-score) (A431 [5]): 0.0582 | filipin (z-score) (HeLa MZ [6]): 0.431

O=C(NCNC(=O)NC1C(=O)NC(=O)N1CO)NC1C(=O)NC(=O)N1CO (stereo not drawn) [Imidurea]
LBPA endosome anti-LBPA integrated intensity (z-score) (A431 [1]): -0.433 | LBPA endosome anti-LBPA integrated intensity (z-score) (HeLa MZ [2]): 0.0233 | whole-cell filipin (z-score) (A431 [3]): -0.35 | whole-cell filipin (z-score) (HeLa MZ [4]): -0.63 | filipin (z-score) (A431 [5]): -0.459 | filipin (z-score) (HeLa MZ [6]): -0.511

CC(C)CC(N(C)C)C1(c2ccc(Cl)cc2)CCC1 (stereo not drawn) [Sibutramine HCl]
LBPA endosome anti-LBPA integrated intensity (z-score) (A431 [1]): -0.608 | LBPA endosome anti-LBPA integrated intensity (z-score) (HeLa MZ [2]): 0.271 | whole-cell filipin (z-score) (A431 [3]): -0.397 | whole-cell filipin (z-score) (HeLa MZ [4]): -0.373 | filipin (z-score) (A431 [5]): -0.534 | filipin (z-score) (HeLa MZ [6]): -0.424

NCC1(CC(=O)O)CCCCC1 [Gabapentin]
LBPA endosome anti-LBPA integrated intensity (z-score) (A431 [1]): -0.54 | LBPA endosome anti-LBPA integrated intensity (z-score) (HeLa MZ [2]): -0.377 | whole-cell filipin (z-score) (A431 [3]): -0.349 | whole-cell filipin (z-score) (HeLa MZ [4]): -0.476 | filipin (z-score) (A431 [5]): -0.52 | filipin (z-score) (HeLa MZ [6]): -0.627

COc1ccc(C(=O)N2CCCC2=O)cc1 [Aniracetam]
LBPA endosome anti-LBPA integrated intensity (z-score) (A431 [1]): -0.475 | LBPA endosome anti-LBPA integrated intensity (z-score) (HeLa MZ [2]): 0.124 | whole-cell filipin (z-score) (A431 [3]): -0.904 | whole-cell filipin (z-score) (HeLa MZ [4]): -0.402 | filipin (z-score) (A431 [5]): -0.562 | filipin (z-score) (HeLa MZ [6]): -0.3

c1ccc2c(c1)OCC(C1=NCCN1)O2 (stereo not drawn) [Idazoxan hydrochloride]
LBPA endosome anti-LBPA integrated intensity (z-score) (A431 [1]): -0.313 | LBPA endosome anti-LBPA integrated intensity (z-score) (HeLa MZ [2]): 0.376 | whole-cell filipin (z-score) (A431 [3]): -0.115 | whole-cell filipin (z-score) (HeLa MZ [4]): -0.982 | filipin (z-score) (A431 [5]): -0.462 | filipin (z-score) (HeLa MZ [6]): -0.278

COc1ccc(C(CN(C)C)C2(O)CCCCC2)cc1 (stereo not drawn) [Venlafaxine]
LBPA endosome anti-LBPA integrated intensity (z-score) (A431 [1]): -0.375 | LBPA endosome anti-LBPA integrated intensity (z-score) (HeLa MZ [2]): 0.627 | whole-cell filipin (z-score) (A431 [3]): -0.148 | whole-cell filipin (z-score) (HeLa MZ [4]): -0.294 | filipin (z-score) (A431 [5]): -0.383 | filipin (z-score) (HeLa MZ [6]): -0.283

O=c1[nH]oc2c1CCNC2 [THIP Hydrochloride]
LBPA endosome anti-LBPA integrated intensity (z-score) (A431 [1]): -0.526 | LBPA endosome anti-LBPA integrated intensity (z-score) (HeLa MZ [2]): -1.24 | whole-cell filipin (z-score) (A431 [3]): -0.151 | whole-cell filipin (z-score) (HeLa MZ [4]): -1.07 | filipin (z-score) (A431 [5]): -0.413 | filipin (z-score) (HeLa MZ [6]): -0.582

CC(=O)NC1CCSC1=O (racemic) [N-Acetyl-DL-homocysteine Thiolactone]
LBPA endosome anti-LBPA integrated intensity (z-score) (A431 [1]): -0.475 | LBPA endosome anti-LBPA integrated intensity (z-score) (HeLa MZ [2]): -0.898 | whole-cell filipin (z-score) (A431 [3]): -0.462 | whole-cell filipin (z-score) (HeLa MZ [4]): -0.0159 | filipin (z-score) (A431 [5]): -0.405 | filipin (z-score) (HeLa MZ [6]): -0.461

COc1cccc(C2(O)CCCCC2CN(C)C)c1 (stereo not drawn) [Tramadol hydrochloride]
LBPA endosome anti-LBPA integrated intensity (z-score) (A431 [1]): -0.437 | LBPA endosome anti-LBPA integrated intensity (z-score) (HeLa MZ [2]): 0.543 | whole-cell filipin (z-score) (A431 [3]): -0.062 | whole-cell filipin (z-score) (HeLa MZ [4]): -0.487 | filipin (z-score) (A431 [5]): -0.403 | filipin (z-score) (HeLa MZ [6]): -0.176

Clc1ccc(C(OCCN2CCCCC2)c2ccccc2)cc1 (stereo not drawn) [Cloperastine hydrochloride]
LBPA endosome anti-LBPA integrated intensity (z-score) (A431 [1]): 3.12 | LBPA endosome anti-LBPA integrated intensity (z-score) (HeLa MZ [2]): 1.44 | whole-cell filipin (z-score) (A431 [3]): 1.35 | whole-cell filipin (z-score) (HeLa MZ [4]): -0.495 | filipin (z-score) (A431 [5]): 2.83 | filipin (z-score) (HeLa MZ [6]): 0.777

CC(C)(C)NCC(O)c1cc(Cl)c(N)c(Cl)c1 (stereo not drawn) [Clenbuterol hydrochloride]
LBPA endosome anti-LBPA integrated intensity (z-score) (A431 [1]): 0.0925 | LBPA endosome anti-LBPA integrated intensity (z-score) (HeLa MZ [2]): 0.441 | whole-cell filipin (z-score) (A431 [3]): -0.358 | whole-cell filipin (z-score) (HeLa MZ [4]): -0.387 | filipin (z-score) (A431 [5]): -0.383 | filipin (z-score) (HeLa MZ [6]): -0.295

CN1[C@@H]2CC[C@H]1C[C@@H](OC(=O)[C@H](CO)c1ccccc1)C2 [Hyoscyamine (L)]
LBPA endosome anti-LBPA integrated intensity (z-score) (A431 [1]): -0.717 | LBPA endosome anti-LBPA integrated intensity (z-score) (HeLa MZ [2]): -1.24 | whole-cell filipin (z-score) (A431 [3]): -0.954 | whole-cell filipin (z-score) (HeLa MZ [4]): -0.599 | filipin (z-score) (A431 [5]): -0.664 | filipin (z-score) (HeLa MZ [6]): -0.33
